Assay outcomes: PubChem BioAssay, several laboratories
GDH-TPI counter-1 – GDH-TPI coupled enzyme inhibition counter-screen; hit rate 1.2% among 360,000; AID 588335; inhibition, % at 4.8 µM; GDH-TPI coupled enzyme counterscreen, NADH absorbance; in the data active means inhibition above about 30%;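 further: 0% = DMSO wells and 100% = wells lacking the enzyme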
PrP UTR inh – suppresses PrP 5' UTR mRNA reporter expression. cell-based PrP 5' UTR mRNA reporter, plate reader. inhibition, % (concentration not given with the values). hit rate 0.35% among 340,000. AID 488862; in the data active means inhibition above about 52%; further: 0 = median of the neutral control wells
Mtb hypoxia inh – Mtb hypoxia fluorescent reporter inhibition; fluorescence inhibition, % (concentration not given with the values); M. tuberculosis hypoxia-regulated fluorescent reporter, fluorescence; hit rate 0.1% among 300,000; in the data active means fluorescence inhibition mostly above about 23%, no sharp cut-off; inactive means mostly below about 17%
Y pestis TopoI – inhibitors of Yersinia pestis topoisomerase I; Y. pestis Topo-I cleavage product accumulation, plate reader; activity, % at 10 µM; AID 504884; hit rate 0.064% among 360,000; in the data active means activity above about 50%, passing the limit was not always enough
FBA Mtb inh – Mtb fructose-bisphosphate aldolase inhibition; inhibition, % at 1 µM; hit rate 2.3% among 360,000; purified M. tuberculosis FBA, fluorescence read-out;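 further: 0% = vehicle and 100% = reference inhibitor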
Target sequence (P9WQA3 whole entry, looked up): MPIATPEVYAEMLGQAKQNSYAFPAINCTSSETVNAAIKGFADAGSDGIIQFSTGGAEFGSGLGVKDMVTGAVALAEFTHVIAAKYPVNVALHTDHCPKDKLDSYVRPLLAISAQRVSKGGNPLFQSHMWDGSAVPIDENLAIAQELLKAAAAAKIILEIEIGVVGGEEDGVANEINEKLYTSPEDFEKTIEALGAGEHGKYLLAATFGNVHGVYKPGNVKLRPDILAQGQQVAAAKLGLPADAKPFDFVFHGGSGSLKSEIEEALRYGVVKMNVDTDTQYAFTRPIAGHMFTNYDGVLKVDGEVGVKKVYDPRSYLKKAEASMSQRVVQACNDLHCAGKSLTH
PrPC surface inh – reduces human prion protein on the cell surface | P04156 | cell surface PrPC, TR-FRET read-out | inhibition, % at 13.8 µM | hit rate 0.43% among 370,000 | AID 720596; in the data active means inhibition above about 24%; further: 0% = median of the test wells and 100% = reference compound wells
Mtb FBA inh conf – confirmation of M. tuberculosis fructose-bisphosphate aldolase inhibitors; shares compounds with FBA Mtb inh; purified M. tuberculosis FBA, fluorescence read-out; inhibition, % at 1 µM; hit rate 78% among 5,600;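 further: 0% = vehicle wells and 100% = reference inhibitor wells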
GDH-TPI counter-2 – inhibits GDH-TPI coupling enzymes, flagging Mtb FBA hits. shares compounds with FBA Mtb inh. inhibition, % at 1 µM. hit rate 81% among 5,600. GDH-TPI coupled enzyme counterscreen, fluorescence; in the data active means inhibition above about 10%
The depositor's hits bear a star; · = no result given; + = active, no number. Only some compounds are listed: those with a hit (about 3.8% of all), similar ones and a draw of the others. Unless noted, no stated cut-off is given here; in the data, active means inhibition above about 27%; inactive means the rest.

SMILES	GDH-TPI counter-1	PrP UTR inh	Mtb hypoxia inh	Y pestis TopoI	FBA Mtb inh	PrPC surface inh	Mtb FBA inh conf	GDH-TPI counter-2
CCOc1ccc(C=NNC(=O)CSc2n[nH]c(=O)[nH]c2=O)cc1OC	·	·	9.0	·	·	·	·	·
CN(C)CCN(Cc1cc2cc3c(cc2[nH]c1=O)OCO3)C(=S)NCc1ccco1	25.2	-31.3	15.5	-1.5	32.4*	-1.2	77.1*	52.3*
C=C[C@@]1(C)CC(=O)[C@]2(O)[C@@]3(C)C(O)CCC(C)(C)C3C(O)C(OC(C)=O)[C@@]2(C)O1 (stereo partly specified)	·	·	-7.1	·	·	·	·	·
O=C(OCC#CCSc1nnc(-c2cccc3ccccc23)o1)c1cccc2[nH]ccc12	16.1	-20.5	8.4	1.4	35.9*	-1.9	63.6*	50.9*
CN(C)Cc1c(O)ccc2c(=O)c(-c3ccc(Cl)cc3)coc12	21.4	-26.2	-2.9	-1.4	45.7*	7.2	42.8*	30.5*
CON=CNC(=O)NOCc1ccc(Cl)cc1Cl	·	·	19.8	·	·	·	·	·
Cn1c(=O)c(-c2ccccc2)nc2ccccc21	9.6	-1.3	0.0	3.4	44.4*	-16.3	58.8*	38.9*
COc1cc2nc(N3CCN(C(=O)[C@H]4COc5ccccc5O4)CC3)nc(N)c2cc1OC	2.6	-11.8	·	-26.1	81.8*	-10.1	62.6*	38.3*
Cc1cccc(C2Nc3ccccc3C(=O)N2c2ccccc2)n1 (stereo unspecified)	-2.4	-0.3	15.3	-1.6	61.4*	2.0	47.2*	46.4*
Cc1ccc(S(=O)(=O)NN=C(c2ccccc2)C2CC2)cc1	·	·	-1.1	·	·	·	·	·
CCc1cc2c(=O)c(-c3ccc4c(c3)OCCO4)coc2c(CN2CCCCC2C)c1O (stereo unspecified)	14.2	-18.6	11.8	9.3	45.1*	12.1	70.4*	70.5*
COC(=O)c1cc2c(=O)c3ccccc3oc2nc1/C=C/N(C)C	2.5	-60.9	-1.7	4.5	32.0*	-14.6	97.7*	64.3*
c1ccc2c(c1)OCCc1c-2[nH]c2ccccc12	-4.0	-12.5	3.2	-9.5	46.6*	2.2	74.8*	54.8*
COC(=O)CCCN1C(=O)c2cccc3cccc(c23)C1=O	6.6	-22.3	9.3	-9.6	35.3*	-31.9	128.8*	111.0*
O=C(Nc1ccccc1)C1=CC(C2CCCCC2)CC(OCc2ccc(CO)cc2)O1 (stereo unspecified)	·	·	14.0	·	·	·	·	·
C=CC[C@@H](CC(=O)N[C@@H](CO)Cc1ccccc1)C(=O)N[C@H](COC(=O)[C@@H](CC=C)Cc1ccc(F)cc1)Cc1c[nH]c2ccccc12	6.9	-4.7	·	29.0	0.5	-1.1	·	·
O=C(NN=Cc1ccc(O)c(O)c1)c1ccccc1	·	·	·	·	6.8	·	·	·
CC(C)n1c(/C=C/c2ccccc2)nc2ccccc21	34.3*	-70.2	·	9.9	66.5*	-0.7	36.3*	20.1*
O=C(O)C1=CCC(c2ccc(Cl)cc2)N(S(=O)(=O)c2ccc(Cl)cc2)C1 (stereo unspecified)	·	·	-1.9	·	·	·	·	·
Fc1ccc(-c2cc3nc(-c4ccccc4)cc(N4CCN(CCN5CCOCC5)CC4)n3n2)cc1	10.6	-7.6	6.3	20.3	49.1*	0.5	89.9*	72.0*
Cc1ccc(S(=O)(=O)N2C(c3ccc4c(c3)OCO4)CC=C(C(=O)O)C2c2cccc(Cl)c2)cc1 (stereo unspecified)	·	·	4.5	·	·	·	·	·
O=C(Nc1ccc2c(c1)CCCN2C(=O)c1cccs1)c1c(F)cccc1Cl	24.1	5.6	-15.4	4.0	98.8*	3.5	+	199.5*
Cc1cc(C)c2cc(C#N)c(N3CCCC3)nc2c1	0.8	2.7	1.4	4.4	36.3*	-3.9	1.6	1.6
O=C1C2C3C=CC(CC3)C2C(=O)N1N=Cc1ccc(O)cc1 (stereo unspecified)	·	·	-3.8	·	·	·	·	·
CCOc1ccc(/C=C2\CCC(C3CCCC3)C2=O)cc1 (stereo unspecified)	1.3	-57.2	·	2.5	2.4	-6.4	·	·
SMILES	GDH-TPI counter-1	PrP UTR inh	Mtb hypoxia inh	Y pestis TopoI	FBA Mtb inh	PrPC surface inh	Mtb FBA inh conf	GDH-TPI counter-2
CCOC1OC(C(=O)NCc2nc3ccccc3[nH]2)=CC(c2ccc(Br)cc2)C1CCCO (stereo unspecified)	·	·	18.4	·	·	·	·	·
CCN1C(=O)C2C(c3ccc(-c4ccc(C(C)=O)cc4)cc3)N3CCCC[C@@]3(C(=O)OC)C2C1=O (stereo partly specified)	·	·	-2.2	·	·	·	·	·
COc1ccc2cc(C(=O)NCCCN3CCCC3=O)[nH]c2c1	11.6	-26.6	14.3	-2.9	11.8	-8.0	·	·
CCc1ccccc1N(C(=O)c1snc(C(N)=O)c1N)C(C(=O)NCC1CCCO1)c1ccc(C)o1 (stereo unspecified)	9.0	-11.4	2.3	27.1	49.3*	0.4	9.7	-3.0
CC1(C)Cc2c(c(-c3ccco3)[nH]c(=O)c2C#N)CO1	13.4	-11.5	12.3	0.0	13.9	1.3	·	·
Cc1c(C)c2ccc(O[C@@H]3O[C@H](CO)[C@H](O)[C@H](O)[C@H]3O)c(C)c2oc1=O	16.0	2.2	16.7	1.9	34.5*	7.0	48.7*	43.8*
